According to PubChem BioAssay (NCATS):
Records with an inconclusive call do not appear. Active and inactive are the calls of the source. The call rests on the fitted dose curve; in most records, active means well fitted inhibition curve with a large enough effect; inconclusive means small, poorly fitted or top-dose-only effect; inactive means flat fitted curve, though single readings scatter.

How the values were obtained:
[1] = biological target: Glutathione peroxidase 1 (Homo sapiens) (UniProt P07203); test: Primary qHTS Assay for Inhibitors of Recombinant Selenoprotein Glutathione Peroxidase 1 (GPX1) (AID 1845191); further: nearly all actives have a fitted effect of over 65% in size; on activity, negative = inhibition: on the % scale 0 is the no-effect control and ±100 the full control effect
Glutathione peroxidase 1 (Homo sapiens), sequence (P07203 whole entry, looked up): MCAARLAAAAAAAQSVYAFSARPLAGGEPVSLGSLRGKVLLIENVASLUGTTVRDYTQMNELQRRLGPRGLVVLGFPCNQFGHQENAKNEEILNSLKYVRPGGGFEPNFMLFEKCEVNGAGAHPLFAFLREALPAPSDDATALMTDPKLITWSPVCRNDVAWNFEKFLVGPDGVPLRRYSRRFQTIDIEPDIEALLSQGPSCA
Outline: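 GPX1 10 nM, GR 100 nM, GSH 1 mM, NADPH 0.5 mM, CHP 0.5 mM (final). 30-min cpd preincubation, RT. Ex340/Em450 read t=0, t=15 min.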

[2] = biological target: Phospholipid hydroperoxide glutathione peroxidase GPX4 (Homo sapiens) (UniProt P36969); test: Primary qHTS Assay for Inhibitors of Recombinant Selenoprotein Glutathione Peroxidase 4 (GPX4) (AID 1845192); further: nearly all actives have a fitted effect of over 65% in size; on activity change, negative = inhibition: series mostly up to about 50 µM; on the % scale 0 is the no-effect control and ±100 the full control effect
Phospholipid hydroperoxide glutathione peroxidase GPX4 (Homo sapiens), sequence (P36969 whole entry, looked up): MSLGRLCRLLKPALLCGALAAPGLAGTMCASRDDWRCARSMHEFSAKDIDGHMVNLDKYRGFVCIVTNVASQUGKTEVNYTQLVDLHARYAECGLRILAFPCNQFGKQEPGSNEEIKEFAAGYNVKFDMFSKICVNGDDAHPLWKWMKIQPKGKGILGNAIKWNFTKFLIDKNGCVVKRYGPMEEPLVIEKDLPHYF
Outline: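 qHTS, GR-coupled: GPX4 200 nM + cpd 30 min RT → GSH 1 mM, NADPH 0.5 mM, GR 100 nM → CHP 0.5 mM start; fluor 340/450 at t0 and t15 min; no-enzyme wells as control.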

[3] = biological target: Luciferin 4-monooxygenase (Photinus pyralis) (UniProt P08659); test: Primary firefly luciferase (FLuc) qHTS assay for identification of artifact compounds. (AID 1845220); further: nearly all actives have a fitted effect of over 60% in size;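 on activity change, negative = inhibition: series mostly up to about 54 µM; plate controls were DMSO vehicle for no effect and no enzyme for full effect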
Outline: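 Reaction readout was CCD-imaged luminescence, taken 5 min after adding 10 nM purified firefly enzyme to compound-treated wells holding 10 uM luciferin and ATP in pH 7.6 buffer.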

CC1=CC[C@]2(C(=O)O[C@@H]3O[C@H](CO[C@@H]4O[C@H](CO)[C@@H](O[C@@H]5O[C@@H](C)[C@H](O)[C@@H](O)[C@H]5O)[C@H](O)[C@H]4O)[C@@H](O)[C@H](O)[C@H]3O)CC[C@]3(C)C(CCC4[C@@]5(C)C[C@@H](O)[C@H](O)[C@@](C)(CO)C5CC[C@]43C)C2C1C (stereo not given in full)
inactive: Potency [1] | Potency [2] | activity change, negative = inhibition [3] 0.527% [at 11.6 µM]

C[C@@H]1C(=O)O[C@H]2CC34[C@H]5C[C@@H](C(C)(C)C)C36[C@@H](OC(=O)[C@@H]6O)OC4(C(=O)O5)[C@]21O (stereo not given in full)
inactive: Potency [1] | Potency [2] | Potency [3]

CN[C@@H]1[C@@H](O)[C@@H](O[C@@H]2[C@@H](O)[C@H](O[C@H]3O[C@H](CN)[C@@H](O)[C@H](O)[C@H]3O)[C@@H](N)C[C@H]2NC(=O)[C@@H](O)CN)OC[C@]1(C)O
inactive: Potency [1] | Potency [2] | Potency [3]

COCCN(C)Cc1ccc2nc3sc(C(=O)N(C)C4CCCCC4)cn3c2c1
inactive: Potency [1] | Potency [2] | Potency [3]

COc1cc2c(cc1O)C1(OC)Cc3ccc4c(c3C1N(C)CC2)OCO4 (stereo not given)
inactive: Potency [1] | Potency [2] | Potency [3]

C[C@@H]1O[C@@H](O[C@@H]2[C@@H](O)[C@H](O[C@@H]3[C@@H](O)[C@@H](O)[C@H](O[C@H]4[C@H](OC(=O)[C@]56CCC(C)(C)C[C@H]5C5=CCC7[C@@]8(C)C[C@H](O)[C@H](O[C@@H]9O[C@H](C(=O)O)[C@@H](O)[C@H](O)[C@H]9O)[C@@](C)(CO)C8[C@H](O)C[C@@]7(C)[C@]5(C)CC6)OC[C@H](O)[C@@H]4O)O[C@H]3C)OC[C@H]2O)[C@H](O)[C@H](O)[C@H]1O (stereo not given in full)
inactive: outcome [1] inactive [at 9.52 µM] | activity change, negative = inhibition [2] -2.98% [at 9.73 µM] | outcome [3] inactive [at 11.6 µM]

CC1CCC2(C(=O)OC3OC(CO)C(O)C(O)C3O)CCC3(C)C(=CCC4C5(C)CC(O)C(O)C(C)(C(=O)O)C5CCC43C)C2C1(C)O (stereo not given)
inactive: Potency [1] | Potency [2] | Potency [3]

CC(C)=CCCC1(C)Oc2cc3c(c4c2C2C(O4)C(C)(O)CCC21)CN(C(CCC(=O)O)C(=O)O)C3=O (stereo not given)
inactive: Potency [1] | Potency [2] | Potency [3]

COc1ccccc1[C@@H]1C2=C(CC(C)(C)CC2=O)Nc2n[nH]c(C(F)(F)F)c21
inactive: Potency [1] | Potency [2] | Potency [3]

CC(CCC1C(C(=O)O)=CC(=O)CC1(C)C)O[C@@H]1O[C@H](CO)[C@@H](O)[C@H](O)[C@H]1O (stereo not given in full)
inactive: Potency [1] | Potency [2] | Potency [3]

COc1ccccc1CC(C(=O)O)N(C)C(=O)c1ccccc1 (stereo not given)
inactive: Potency [1] | Potency [2] | Potency [3]

C=CC(C)(O)CC/C=C(\C)C(=O)OCC1OC(OC2CCC3(C)C(CCC4(C)C3CC=C3C5CC(C)(C)C(O)CC5(C(=O)O)CCC34C)C2(C)C)C(O)C(OC2OC(CO)C(O)C(OC3OC(CO)C(O)C(OC4OC(COC5OC(CO)C(O)C(O)C5O)C(O)C(O)C4O)C3O)C2O)C1O (stereo not given)
inactive: outcome [1] inactive [at 9.52 µM] | outcome [2] inactive [at 9.73 µM] | outcome [3] inactive [at 11.6 µM]

O=C(O)[C@H]1CCCC[C@H]1C(=O)N1CCc2ccccc2[C@H]1CN1C(=O)c2ccccc2C1=O
inactive: Potency [1] | Potency [2] | Potency [3]

C[C@]1(O)CC[C@@H]2C(C(=O)O)=CO[C@@H](O[C@@H]3O[C@H](COC(=O)c4ccc(O)cc4)[C@@H](O)[C@H](O)[C@H]3O)[C@@H]21
inactive: Potency [1] | Potency [2] | Potency [3]

CC(=O)OCCC(C)CCC1C(C)(O)CCC2C(C)(C)CCCC21C (stereo not given)
inactive: Potency [1] | Potency [2] | Potency [3]

Cc1ncc([N+](=O)[O-])n1CC(O)CN1CCOCC1 (stereo not given)
inactive: Potency [1] | Potency [2] | Potency [3]

O=C(/C=C/c1ccccc1)OCC1=CC[C@@H]2C(C(=O)O)=CO[C@@H](O[C@@H]3O[C@H](CO)[C@@H](O)[C@H](O)[C@H]3O)[C@H]12
inactive: Potency [1] | Potency [2] | Potency [3]

N[C@@H](CC(=O)N1CCn2c(nnc2C(F)(F)F)C1)Cc1[nH]nc2c(F)c(F)ccc12
inactive: Potency [1] | Potency [2] | Potency [3]

O=C(/C=C/c1c(C(=O)O)[nH]c2cc(Cl)cc(Cl)c12)Nc1ccccc1
inactive: Potency [1] | Potency [2] | Potency [3]

Cc1nn(C)c2c1C(c1ccc(C(F)(F)F)cc1)C(C#N)=C(N)O2 (stereo not given)
inactive: Potency [1] | Potency [2] | Potency [3]

COc1cc(/C=C/C(=O)OC2CC(C)=C(C(=O)O)/C2=C/CO[C@@H]2O[C@H](CO)[C@@H](O)[C@H](O)[C@H]2O)ccc1O (stereo not given in full)
inactive: Potency [1] | Potency [2] | Potency [3]

CCC(C)C(=O)O[C@@H]1[C@@H](O)[C@@H](O[C@H]2O[C@H](CO)[C@@H](O)[C@H](O)[C@H]2O)O[C@H](CO)[C@H]1O (stereo not given in full)
inactive: Potency [1] | Potency [2] | Potency [3]

C/C=C(\C)C(=O)OC[C@H]1O[C@H](O[C@H]2O[C@H](CO)[C@@H](OC(=O)/C(C)=C/C)[C@H](O)[C@H]2O[C@@H]2O[C@H](CO)[C@@H](O)[C@H](O)[C@H]2O)[C@H](O[C@@H]2O[C@H](CO)[C@@H](O)[C@H](O)[C@H]2O)[C@@H](O)[C@@H]1O
inactive: Potency [1] | Potency [2] | activity change, negative = inhibition [3] 1.93% [at 11.6 µM]

COc1cc(C2Oc3c(O)cc(CCCO)cc3C2CO)ccc1O[C@H]1O[C@H](C)[C@@H](O)[C@H](O)[C@@H]1O (stereo not given in full)
inactive: Potency [1] | Potency [2] | Potency [3]

CC1=C2CC3OC3(C)CCC3OC3(C)CC2OC1=O (stereo not given)
inactive: Potency [1] | Potency [2] | Potency [3]

C=CC(C)(CC/C=C(\C)CC/C=C(\C)CC(O)/C=C(\C)C(=O)O)O[C@@H]1O[C@H](CO)[C@@H](O)[C@H](O)[C@H]1O[C@@H]1O[C@H](CO)[C@@H](O)[C@H](O)[C@H]1O (stereo not given in full)
inactive: Potency [1] | Potency [2] | Potency [3]

COC1=Cc2c(nc3n(c2=O)C(C)C(=O)NC3(O)C(C)C)OC=C1 (stereo not given)
inactive: Potency [1] | Potency [2] | Potency [3]

CC[C@H]1OC(=O)C[C@@H](O)[C@H](C)[C@@H](O[C@@H]2O[C@H](C)[C@@H](O)[C@H](N(C)C)[C@H]2O)[C@@H](CCN2C[C@H](C)C[C@H](C)C2)C[C@@H](C)C(=O)/C=C/C(C)=C/[C@@H]1CO[C@@H]1O[C@H](C)[C@@H](O)[C@@H](OC)[C@H]1OC
inactive: Potency [1] | Potency [2] | Potency [3]

O=C(c1ccccn1)c1cnn2c(-c3ccncc3)ccnc12
inactive: Potency [1] | Potency [2] | Potency [3]

COc1ccc(C(=O)O[C@H]2CC(C)=CC[C@@]3(C)[C@@H](OC(C)=O)C[C@@](O)(C(C)C)[C@H]23)cc1
inactive: Potency [1] | Potency [2] | Potency [3]

CC(/C=C/C1(O)C(C)CC(O)CC1(C)C)OC1OC(CO)C(O)C(O)C1O (stereo not given)
inactive: Potency [1] | Potency [2] | Potency [3]

CC1(C)NC2N(C1=O)c1ccccc1C2(O)CC(C(=O)O)n1cnc2ccccc2c1=O (stereo not given)
inactive: Potency [1] | Potency [2] | Potency [3]

C[C@@H]1O[C@@H](O[C@H]2[C@H](O[C@H]3CC[C@@]4(C)C(CC[C@]5(C)C4CC=C4C6CC(C)(C)CC[C@]6(C(=O)O[C@@H]6O[C@H](CO[C@@H]7O[C@H](CO)[C@@H](O[C@@H]8O[C@@H](C)[C@H](O)[C@@H](O)[C@H]8O)[C@H](O)[C@H]7O)[C@@H](O)[C@H](O)[C@H]6O)CC[C@]45C)[C@]3(C)CO)OC[C@H](O)[C@@H]2O)[C@H](O)[C@H](O)[C@H]1O (stereo not given in full)
inactive: outcome [1] inactive [at 9.52 µM] | activity change, negative = inhibition [2] -7.52% [at 9.73 µM] | outcome [3] inactive [at 11.6 µM]

N#Cc1ccc2[nH]c(O)c(-c3ccc(CN4CCOCC4)cn3)c2c1
inactive: Potency [1] | Potency [2] | Potency [3]

CCNC(=O)CCC/C=C\C[C@@H]1[C@@H](/C=C/C(O)CCc2ccccc2)[C@@H](O)C[C@@H]1O (stereo not given in full)
inactive: Potency [1] | Potency [2] | Potency [3]

CC(C)(C)NCc1cc(Nc2ccnc3cc(Cl)ccc23)c2c(c1O)CCCC2
inactive: activity, negative = inhibition [1] -7.83% [at 0.4 µM] | activity change, negative = inhibition [2] -7.38% [at 0.409 µM] | activity change, negative = inhibition [3] -4.19% [at 0.464 µM]

COc1ccc(C(O[C@@H]2O[C@H](CO)[C@@H](O)[C@H](O)[C@H]2O)C(CO)Oc2ccc(/C=C/CO)cc2OC)cc1O (stereo not given in full)
inactive: Potency [1] | Potency [2] | Potency [3]

C/C1=C\C[C@H](O[C@@H]2O[C@H](CO)[C@@H](O)[C@H](O)[C@H]2O)/C(C)=C/[C@H]2OC(=O)[C@H](C)[C@@H]2CC1
inactive: Potency [1] | Potency [2] | Potency [3]

CC(O)(CC(=O)O)CC(=O)O[C@@H]1[C@@H](O)[C@H](OCCc2ccccc2)O[C@H](CO)[C@H]1O (stereo not given in full)
inactive: Potency [1] | Potency [2] | Potency [3]

CC1(C)CCCC2(C)C3=C(C(=O)OC3O)C(O)CC12 (stereo not given)
inactive: Potency [1] | Potency [2] | Potency [3]

C=C1CCC2C(C)(CO[C@@H]3O[C@H](CO)[C@@H](O)[C@H](O)[C@H]3O)C(O)CCC2(C)C1C(=O)CC1=CCOC1=O (stereo not given in full)
inactive: Potency [1] | Potency [2] | Potency [3]

CC1CCCC2OC2C(=O)c2c(O)cc(O)cc2CC(=O)O1 (stereo not given)
inactive: Potency [1] | Potency [2] | Potency [3]

C[C@@H]1O[C@@H](O[C@H]2[C@H](OC(=O)C34CCC(C)(C)CC3C3=CCC5C6(C)CC(O)C(O[C@@H]7O[C@H](CO)[C@@H](O)[C@H](O)[C@H]7O)C(C)(C(=O)O)C6CCC5(C)C3(CO)CC4)O[C@H](C)[C@H](O)[C@@H]2O)[C@H](O)[C@H](O)[C@H]1O[C@@H]1OC[C@@H](O)[C@H](O)[C@H]1O (stereo not given in full)
inactive: Potency [1] | Potency [2] | outcome [3] inactive [at 11.6 µM]

CC1OC(OC2C(O)C(C(=O)O)OC(OC3CCC4(C)C(CCC5(C)C4C=CC4=C6CC(C)(C)CC(O)C6(C)CCC45C)C3(C)C)C2OC2OCC(O)C(O)C2O)C(O)C(O)C1O (stereo not given)
inactive: Potency [1] | Potency [2] | outcome [3] inactive [at 11.6 µM]

COc1cc(C2OCC3C(c4ccc(OC5OC(CO)C(O)C(O)C5O)c(OC)c4)OCC23)ccc1O (stereo not given)
inactive: Potency [1] | Potency [2] | Potency [3]
